Bioassay records as filed in PubChem BioAssay.
Shown are actives, neighbours in structure and some others; about 18% of the full set was active somewhere.
TDP1 cell CPT – growth inhibition of DT40 Tdp1-/-;hTDP1 cells with camptothecin (screen for TDP1 inhibitors); chicken DT40 Tdp1-/-;hTDP1 cells + 20 nM CPT, ATP luminescence, 48 h; Potency, µM (highest dose often 46.2 µM), most hits filed as inhibitors; hit rate 12% among 420,000; also: nearly all actives have a fitted effect of over 55% in size
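Cell growth measured by CellTiter-Glo luminescence after a minimum 48 h, 37 C compound exposure with 20 nM CPT in Tdp1-knockout DT40 cells stably expressing hTDP1, seeded 400/well; qHTS titration format.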
TGFb SMAD3 inh – blocks TGF-b signaling; HepG2 CAGA-GFP TGF-b/SMAD3 reporter, GFP fluorescence, 18 h; TGF-beta stimulated, 500 pg/mL final; Potency, µM (titrated, usually from 46.1 µM), usual class: inhibitors; hit rate 1.2% among 410,000; AID 588855; also: nearly all actives have a fitted effect of over 65% in size
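First, reporter cells (HEPG2 CAGA-GFP) rested 2 h at 37 degrees C. Next, compounds were pinned in and TGF-beta added to 500 pg/mL final. After 18 h, GFP was imaged per cell and summed per well.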
TDP1 cell noCPT – qHTS for Inhibitors of human tyrosyl-DNA phosphodiesterase 1 (TDP1): qHTS in cells in absence of CPT. DT40 Tdp1-/- hTDP1 cells, no CPT, ATP luminescence, 48 h. AID 686978, 2013. hit rate 15% among 420,000. Potency, µM (top dose mostly 46.2 µM), usual class: inhibitors; also: nearly all actives have a fitted effect of over 55% in size
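Camptothecin absent (DMSO only). Human TDP1-complemented DT40 knockout cells, 400 cells/well, 37 °C for minimum 48 hr; ATP measured via CellTiter-Glo, 30 min dark incubation, luminescence.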
HepG2 tox – HepG2 cytotoxicity, counter-screen for TGF-b inhibitors | HepG2 CAGA-GFP viability, ATP luminescence, 18 h | Potency, µM (highest dose often 46.1 µM), hits mostly cytotoxic | hit rate 0.76% among 410,000 | AID 588856
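HepG2 CAGA-GFP cells (1000/well, DMEM with 1% FBS) received compound, then TGF-beta at 500 pg/mL final, and were incubated 18 hours at 37 degrees C. Viability was read by CellTiter-Glo luminescence. Media-only wells were set as complete cell-killing and DMSO as no toxicity.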
IL1B secr inh – blocks inflammasome-driven IL-1 beta release; activity change, % at 57.5 µM; hit rate 4.7% among 360,000; THP-1 LPS/ATP IL-1B secretion, AlphaLISA, 16 h; active compounds read low; in the data active = activity change below about -50%; inconclusive = mostly about -30% to -49%
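Secreted IL-1B measured by AlphaLISA bead assay after 16 h compound exposure of THP-1 cells; compounds (final up to 57.5 uM) added 1 h before LPS (250 ng/mL) and ATP (1.25 mM) stimulation; lower signal means less secretion.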
TDP1 block – inhibitors of human tyrosyl-DNA phosphodiesterase TDP1 | recombinant TDP1, AlphaScreen DNA substrate cleavage | Potency, µM (series often up to 130 µM), usual class: inhibitors | hit rate 0.28% among 350,000 | AID 485290; also: nearly all actives have a fitted effect of over 40% in size
Target sequence (Q9NUW8 whole entry, looked up): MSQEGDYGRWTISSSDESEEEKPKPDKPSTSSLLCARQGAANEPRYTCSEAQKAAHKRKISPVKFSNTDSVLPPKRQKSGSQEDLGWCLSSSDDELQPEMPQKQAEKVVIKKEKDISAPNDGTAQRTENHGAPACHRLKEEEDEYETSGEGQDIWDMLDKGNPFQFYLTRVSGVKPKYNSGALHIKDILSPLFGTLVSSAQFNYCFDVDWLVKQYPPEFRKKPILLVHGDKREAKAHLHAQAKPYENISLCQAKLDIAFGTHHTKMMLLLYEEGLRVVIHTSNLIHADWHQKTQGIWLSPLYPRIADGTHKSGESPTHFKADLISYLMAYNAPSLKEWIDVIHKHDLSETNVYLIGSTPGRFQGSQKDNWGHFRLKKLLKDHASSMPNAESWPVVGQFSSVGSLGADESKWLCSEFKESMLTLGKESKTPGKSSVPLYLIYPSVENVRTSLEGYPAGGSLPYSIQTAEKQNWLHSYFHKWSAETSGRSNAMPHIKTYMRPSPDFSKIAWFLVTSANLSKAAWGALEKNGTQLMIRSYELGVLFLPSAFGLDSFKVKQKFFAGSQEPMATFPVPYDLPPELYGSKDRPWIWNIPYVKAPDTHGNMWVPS
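Compounds were preincubated with Tdp1 (1 nM final) for 15 min at room temperature before substrate (15 nM final) started a 5 min reaction; beads (10 ug/ml final) were then added for 10 min before AlphaScreen detection.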
Numbers stand for hits; i = inactive; ? = inconclusive; nt = no result shown; ! = not active in a repeat; [ ] = dose if it differs, or a comment. Unless noted, calls follow the shape of the dose curve; as a rule, active = well fitted curve in the direction sought with a large enough effect; inconclusive = small, poorly fitted or top-dose-only effect, or another doubt; inactive = no such curve, though single readings can be large; an effect the other way counts as inactive or inconclusive.

SMILES	TDP1 cell CPT	TGFb SMAD3 inh	TDP1 cell noCPT	HepG2 tox	IL1B secr inh	TDP1 block
O=C(N1CCC(n2nc(-c3ccccc3)oc2=O)CC1)C1(c2ccc(Cl)cc2)CC1	?	?	?	i	i	i
CCCS(=O)(=O)NC(=O)C1(C)CCN(C(=O)c2cc(C(C)(C)C)nn2C)C1 (configuration not stated)	i	i	i	i	-53	nt
N#Cc1ccccc1Cn1c(=O)n(-c2ccccc2)c(=O)c2c3c(sc21)CCC3	i	i	i	i	nt	i
Cc1cc2nc(-c3ccccc3)c(CC(C)(C)C)n2c(C)c1Br	15µM	?	18µM	i	i	nt
CSc1ccc(/C=C/C(=O)OCC(=O)N2CCN(c3ccccc3)CC2)cc1	i	i	i	i	i	nt
COc1c(C(=O)Nc2nccs2)ccc2ccccc12	?	i	?	i	i	nt
Fc1ccc(C2=NC(c3cccc(C(F)(F)F)c3)=Nc3ccccc3N2)cc1	?	i	18µM	i	nt	i
CC(=O)OCC#CCSc1nc2ccccc2n1C	i	i	i	i	i	i
CCCCC1=CC2=CC(=O)C(C)(OC(=O)CC)C(=O)C2=CN1c1cccc(C#N)c1 (configuration not stated)	?	i	i	i	i	i[12.3 µM]
O=C(CC1C(=O)NCCN1Cc1cccc(F)c1)NC1CCCCC1 (configuration not stated)	i	?	i	i	i	i
CC(C)Sc1nc2sc3c(c2c(=O)n1-c1ccccc1)CCCC3	?	i	18µM	i	nt	i[12.3 µM]
O=C(CN1CCCC1)N1c2ccccc2Sc2ccccc21	i	i	i	i	i	i
c1ccc(-c2ccnc3nc(N4CCN(c5ccccc5)CC4)nn23)cc1	18.4µM	i	20.6µM	i	i	i
Cc1ccc(OCCn2cc(C(=O)c3ccco3)c3ccccc32)cc1C	15µM	i	18µM	i	nt	i
O=C(C=Cc1ccccc1O)c1ccccc1O	?	?	14.6µM	22.4µM	-96.9	nt
COc1ccc(CNC(=O)c2cc3oc4ccccc4c3n2C)cc1OC	?	?	?	i	nt	i
COc1ccc(C(=O)CC(C#N)c2ccc3c(c2)OCO3)cc1OC (configuration not stated)	?	i	21µM	i	i	nt
Cc1ccc(Cc2c(-c3ccc(F)cc3)nc3c(C)cc(Br)cn23)cc1	21µM	13µM	16µM	i	i	nt
CN(CC(=O)Nc1ccc(Cl)cc1)C(=O)c1sccc1-c1ccccc1	21µM	i	?	i	i	i
COc1cc2c(C)nc3c(cnn3-c3ccccc3)c2cc1OC	i	i	i	i	i	i
O=[N+]([O-])c1ccc(-c2nc(Nc3ccc(O)cc3)c3ccccc3n2)cc1	i	?	i	i	i	nt
Cc1ccc(C)c(OCCC(=O)NCCc2ccc(F)cc2)c1	?	i	?	i	i	i
CC(=O)C1=C(c2ccc(C)c(C)c2)N(C(C)=O)n2c(nnc2-c2ccc(Cl)cc2)S1	5.2µM	i	4.6µM	i	nt	i
CC(=O)c1cccc(NC(=O)c2c(F)c(F)c(F)c(F)c2F)c1	?	i	29.1µM	i	i	i
COc1ccc(CCCC(=O)NCCc2ccccc2)cc1	i	i	i	i	i	nt
SMILES	TDP1 cell CPT	TGFb SMAD3 inh	TDP1 cell noCPT	HepG2 tox	IL1B secr inh	TDP1 block
COCC1C2CC[C@H]3C(OCc4ccc(OC)cc4)OC[C@]4(C)[C@H]3C2=C(CN4C(=O)OC(C)(C)C)[C@H](C)C1COC (some centres not stated)	nt	nt	nt	nt	nt	i
CCOC(=O)N1CCc2c(sc3c2c(=O)n(-c2ccc(CC)cc2)c(=O)n3Cc2cc(C)ccc2C)C1	i	i	i	i	nt	i
CC1(CCc2ccc3c(c2)OCO3)NCCc2c1[nH]c1ccccc21 (configuration not stated)	?	?	18µM	i	-57	nt
Fc1ccc2c(c1)C1OCCCC1C(c1ccccc1)N2 (configuration not stated)	?	i	18µM	i	i	nt
CCOc1ccc(S(=O)(=O)c2c(C(=O)c3ccccc3)cnc3cc4c(cc23)OCCO4)cc1	?	i	10µM	i	i	i
OCCN(Cc1ccccc1)C(=S)Nc1ccc(Cl)cc1Cl	?	i	?	i	-56.0	i
O=C(c1ccccc1[N+](=O)[O-])n1cnc2ccccc21	i	i	i	i	i	i
COCCNC(=O)c1cn(CCOC)c(=O)c2c1c1ccccc1n2C	i	i	i	i	i	nt
CC(=O)N1CCc2c(sc3c2c(=O)n(-c2ccccc2Cl)c(=O)n3Cc2cccc(C)c2)C1	?	?	?	i	nt	i
O=C(CSc1nnc(-c2ccc(O)cc2)o1)Nc1ccccc1	i	i	i	i	i	i
CN(C)c1ccc(C=c2c3ccccc3n3c2cc(-c2ccc(Cl)cc2)[n+]3C)cc1	4.1µM	?	4.6µM	i	-119	nt
COc1ccccc1CN1C(=O)CN(C2CCCCCC2)C(=O)C1c1ccc(C)cc1 (configuration not stated)	16µM	i	21µM	i	nt	i
CN(C(=O)COC(=O)C1COc2ccccc2O1)c1c(N)n(Cc2ccccc2)c(=O)[nH]c1=O (configuration not stated)	i	i	i	i	i	i
Cc1ccc(S(=O)(=O)N2CCN(C(=O)COC(=O)CCCOc3ccccc3)CC2)c(C)c1	i	i	i	i	i	i
CCCCC1=CC2=CC(=O)C(C)(OC(=O)CC)C(=O)C2=CN1Cc1ccc2c(c1)OCO2 (configuration not stated)	?	i	15µM	i	i	i[21 µM]
CC(=O)Nc1ccc(NC(=O)Cc2ccc(S(=O)(=O)N3CCCCC3)s2)cc1	?	i	?	i	i	i
COc1ccc(CCNC(=O)C2CCCN2C(=O)Nc2ccc(F)cc2)cc1OC (configuration not stated)	i	i	i	i	i	nt
COc1ccc(S(=O)(=O)N2CCOCC2)cc1NC(=O)/C=C/c1ccc(F)cc1	i	i	i	i	i	i
COc1ccc(NC(=O)CSc2nc3ccc(Nc4nc(N5CCOCC5)nc(N5CCOCC5)n4)cc3s2)cc1	12µM	i	6.5µM	i	i	i
Cc1ccc(C2C3=C(NCCN=C3c3ccccc3)C(=O)N2c2ccccc2)cc1 (configuration not stated)	21µM	?	23µM	i	-63	i
